From PubChem BioAssay (Tox21) come the findings set out here.

Several values for one entry are separate records, joined by “and”; a condition that tells them apart may be missing. Equal values may be shown once. Inconclusive results are not listed. Where a structure was tested more than once in an assay, its records may differ in their call. Activity calls are given as the source filed them. Unless noted, calls follow the shape of the dose curve; as a rule, active = well fitted curve in the direction sought with a large enough effect in the repeat runs; inconclusive = weak or mixed curves; inactive = no such curve, though single readings can be large; an effect the other way counts as inactive or inconclusive.

Test [1] addresses Progesterone receptor (Homo sapiens) (UniProt P06401). The test can be described thus: qHTS assay to identify small molecule agonists of the progesterone receptor (PR) signaling pathway (AID 1346784; calls by dose curve; also: nearly all actives have a fitted effect of over 30% in size). Put shortly: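 Reporter assay, GripTite PR-UAS-bla HEK 293T cells: 16 hr exposure to DMSO-dissolved compounds at 37C, 5% CO2, in steroid-depleted (2% charcoal-stripped FBS) medium; beta-lactamase measured by FRET fluorescence.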
For orientation: Quantitative high-throughput screening tests each substance at several concentrations.

The target is the same in test [2]. The test can be described thus: qHTS assay to identify small molecule antagonists of the progesterone receptor (PR) signaling pathway (AID 1346795; active = well fitted inhibition curve with a large enough effect in the signal ratio in the repeat runs, not every such curve was filed as active; the % refers to the signal ratio). Put shortly:
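Stimulus R5020 at 1 nM final; cells HEK293T PR-UAS-bla; medium with 2% charcoal-stripped FBS; compound exposure 16 hr at 37C, 5% CO2; detection by FRET beta-lactamase substrate, 2 hr, room temperature.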

Test [3] can be described thus: qHTS assay to identify small molecule antagonists of the progesterone receptor (PR) signaling pathway - cell viability counter screen (AID 1346798). Also: series mostly up to about 92 µM; nearly all actives have a fitted effect of over 50% in size. Put shortly:
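In the same plates used for the beta-lactamase readout, cell viability of compound- and R5020-treated PR-UAS-bla HEK293T cells (16 hr, 37C) was assessed by CellTiter-Glo luminescence.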

A short description of test [4]: qHTS assay to identify small molecule agonists of the progesterone receptor (PR) signaling pathway - cell viability counter screen (AID 1346799; calls by dose curve; also: nearly all actives have a fitted effect of over 45% in size). The method in brief:
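Multiplexed viability read: CellTiter-Glo luminescence, 30 min RT, following LiveBLAzer FRET measurement on PR-UAS-bla HEK293T cells exposed to compounds 16 hr.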

Test [5] is described as follows: qHTS assay to identify small molecule antagonists of the TGF-beta/Smad signaling pathway - cell viability counter screen (AID 1346824). Also: nearly all actives have a fitted effect of over 50% in size. Put shortly:
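SBE-bla HEK 293T cells, incubated overnight, then compound plus 0.25 ng/mL TGF-beta1 (stock added) for 5 hr at 37 C. Viability was read in the same wells by CellTiter-Glo luminescence after 30 min at room temperature.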

Test [6] in a line: qHTS assay to identify small molecule agonists of the TGF-beta/Smad signaling pathway - cell viability counter screen (AID 1346829). Also: top concentration of the series differs between compounds; nearly all actives have a fitted effect of over 45% in size. Put shortly: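 Here the cytotoxicity of library compounds is measured in SBE-bla HEK 293T cells treated for 5 hr, using CellTiter-Glo added to wells already read for the beta-lactamase reporter.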
A short description of test [7]: qHTS assay to identify small molecule agonists of the TGF-beta/Smad signaling pathway (AID 1346859; active = well fitted activation curve with a large enough effect in the signal ratio in the repeat runs, not every such curve was filed as active; the % refers to the signal ratio; also: series mostly up to about 77 µM). Put shortly:
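Screening used HEK 293T SBE-bla cells at 4,000/well. Test agents: 5 hr, 37 C. Detection: FRET substrate, 2 hr RT, then excitation 405 nm with emissions at 460 and 530 nm.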

Test [8] concerns the target Thyrotropin-releasing hormone receptor (Homo sapiens) (UniProt P34981). The test can be described thus: qHTS assay to identify small molecule agonists of the thyrotropin-releasing hormone receptor (TRHR) signaling pathway (AID 1346891; calls by dose curve; also: series mostly up to about 58 µM). Put shortly:
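Readout was intracellular calcium fluorescence in TRHR-Hek293 cells. Cells were incubated 18 h, dye-loaded 2 h at 37 °C, and treated with compound in agonist mode.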

Test [9] is described as follows: Human pregnane X receptor (PXR) small molecule agonists, qHTS cell viability counter screen (AID 1346977). Also: nearly all actives have a fitted effect of over 50% in size. The method in brief: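 In each well, the PXR reporter HepG2 line was checked for viability: CellTiter-Fluor reagent added 23hr post-dosing, fluorescence read after 1hr incubation at 37C.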
The nature of test [10]: Caspase-3/7 induction in CHO-K1 cells by small molecules, qHTS cell viability counter screen (AID 1346979). Also: nearly all actives have a fitted effect of over 35% in size. The method in brief: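 Following a 5hr settling period, CHO-K1 cells at 1,500 per well received DMSO-dissolved compounds. Cell viability was quantified 16hr later by CellTiter-Fluor fluorescence, measured after 1hr with reagent at 37C.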
Test [11] is described as follows: Caspase-3/7 induction in HepG2 cells by small molecules, qHTS cell viability counter screen (AID 1346981). Also: series mostly up to about 92 µM; nearly all actives have a fitted effect of over 30% in size. The method in brief:
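Wild-type HepG2 cells (2,000/well) were allowed to settle for 5 hr at 37 C, 5% CO2, then dosed with compounds in DMSO by pin transfer. After 16 hr at 37 C, CellTiter-Fluor was added and fluorescence read 1 hr later.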

Test [12] concerns the target Nuclear receptor subfamily 1 group I member 2 (Homo sapiens) (UniProt O75469). The test can be described thus: Human pregnane X receptor (PXR) small molecule agonists, qHTS assay (AID 1346982). Also: nearly all actives have a fitted effect of over 35% in size. Also: potency is read from the fitted curve at half-maximal effect. The method in brief: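 PXR-Luc HepG2 cells (CYP3A4 promoter-driven luciferase) were seeded in medium with 5% charcoal-stripped FBS, left 5 hr at 37 C, then exposed to compounds in DMSO for 24 hr. Luminescence was read after ONE-Glo addition.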

Test [13] concerns the target Cytochrome P450 2D6 (Homo sapiens) (UniProt P10635). The test can be described thus: Cytochrome P450 Family 2 Subfamily D Member 6 (CYP2D6) small molecule antagonists: luciferase reporter qHTS assay (AID 1671196). Also: nearly all actives have a fitted effect of over 50% in size. Also: potency is read from the fitted curve at half-maximal effect. Put shortly: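 CYP2D6 enzyme–substrate mix was held with compound for 10 min at room temperature, then NADPH regeneration solution was added and the reaction ran 1 h at room temperature. Luciferin product was detected by luminescence after 20 min with detection reagent.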
A general note: Reporter assays use an easily measured gene product as a stand-in for the process of interest.

Test [14] deals with Cytochrome P450 2C19 (Homo sapiens) (UniProt P33261). The test can be described thus: Cytochrome P450 Family 2 Subfamily C Member 19 (CYP2C19) small molecule antagonists: luciferase reporter qHTS assay (AID 1671197). Also: nearly all actives have a fitted effect of over 65% in size. Also: potency is read from the fitted curve at half-maximal effect. Put shortly:
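Light output is proportional to CYP2C19 activity: proluciferin substrate is converted to luciferin, then detected by a luciferin detection reagent that also stops the 1 h, 37C NADPH-driven reaction. Ketoconazole serves as positive control.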

Test [15] deals with Cytochrome P450 2C9 (Homo sapiens) (UniProt P11712). The test can be described thus: Cytochrome P450 Family 2 Subfamily C Member 9 (CYP2C9) small molecule antagonists: luciferase reporter qHTS assay (AID 1671198). Put shortly:
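P450-Glo proluciferin substrate with CYP2C9 enzyme; 10 min RT preincubation, then NADPH regeneration 1 h at 37C; luciferin detection reagent 20 min RT, luminescence in relative luminescence units.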

Test [16] is described as follows: Caspase-3/7 induction in HepG2 cells by small molecules, qHTS assay (AID 1346978). Also: nearly all actives have a fitted effect of over 15% in size. Put shortly: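 Wild-type HepG2 cells, 2,000/well, settled 5 hr at 37 C and 5% CO2, then compound-treated for 17 hr; caspase-3/7 activity read by luminescent Caspase-Glo 3/7 after 30 min at room temperature.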
A short description of test [17]: Caspase-3/7 induction in CHO-K1 cells by small molecules, qHTS assay (AID 1346980). Also: nearly all actives have a fitted effect of over 15% in size. The method in brief: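 Wild-type CHO-K1 cells exposed to compounds for 17hr at 37 C, 5% CO2. Caspase-3/7 activity then measured by Caspase-Glo 3/7 luminescence after 30min at room temperature.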
The target in test [18] is Thyrotropin-releasing hormone receptor (Homo sapiens) (UniProt P34981). The test can be described thus: qHTS assay to identify small molecule antagonists of the thyrotropin-releasing hormone receptor (TRHR) signaling pathway (AID 1346877; active = well fitted inhibition curve with a large enough effect in the repeat runs, not every such curve was filed as active; also: series mostly up to about 51 µM). Put shortly: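 TRHR-expressing HEK293 cells were seeded, cultured 18 h at 37 °C, then loaded with calcium dye for 2 h. Compounds were pre-incubated 5 min at room temperature before 1 nM TRH (final) was added, and kinetic fluorescence was recorded for 3 min.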
Chain of Thyrotropin-releasing hormone receptor (Homo sapiens) (P34981 whole entry, looked up): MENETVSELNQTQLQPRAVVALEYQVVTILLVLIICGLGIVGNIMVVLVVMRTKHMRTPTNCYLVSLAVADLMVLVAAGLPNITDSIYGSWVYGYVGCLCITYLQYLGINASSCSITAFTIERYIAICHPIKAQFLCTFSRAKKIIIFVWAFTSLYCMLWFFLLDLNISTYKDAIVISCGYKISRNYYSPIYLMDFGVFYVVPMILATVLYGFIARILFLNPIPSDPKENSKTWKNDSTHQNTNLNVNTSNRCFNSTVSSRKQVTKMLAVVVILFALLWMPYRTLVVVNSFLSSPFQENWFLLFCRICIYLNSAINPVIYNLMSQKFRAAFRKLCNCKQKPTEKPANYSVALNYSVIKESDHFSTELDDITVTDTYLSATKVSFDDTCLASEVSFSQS

Test [19] deals with Nuclear receptor subfamily 1 group I member 2 (Homo sapiens) (UniProt O75469). The test can be described thus: CYP3A4 induction through human pregnane X receptor (PXR) by small molecules, qHTS assay (AID 1346984). Also: nearly all actives have a fitted effect of over 40% in size. Also: potency is read from the fitted curve at half-maximal effect. The method in brief: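 DPX-2 cells (HepG2 co-transfected with PXR and CYP3A4 promoter-luciferase) treated with compounds 24 h at 37C; luciferin-IPA CYP3A4 substrate 3uM final added for 3 h, then One-Glo; luminescence read. qHTS format.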
Chain of Nuclear receptor subfamily 1 group I member 2 (Homo sapiens) (O75469 whole entry, looked up): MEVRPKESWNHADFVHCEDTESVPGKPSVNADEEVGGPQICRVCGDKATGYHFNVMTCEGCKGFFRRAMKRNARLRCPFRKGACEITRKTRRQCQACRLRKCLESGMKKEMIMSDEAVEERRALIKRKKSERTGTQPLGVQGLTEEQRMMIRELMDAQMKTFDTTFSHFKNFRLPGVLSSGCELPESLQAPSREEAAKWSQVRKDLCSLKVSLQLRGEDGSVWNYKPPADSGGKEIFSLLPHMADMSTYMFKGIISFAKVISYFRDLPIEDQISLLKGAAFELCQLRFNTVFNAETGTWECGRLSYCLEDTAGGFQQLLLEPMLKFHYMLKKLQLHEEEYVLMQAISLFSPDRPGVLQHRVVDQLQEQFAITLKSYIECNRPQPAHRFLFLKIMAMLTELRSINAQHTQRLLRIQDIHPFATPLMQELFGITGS

For test [20] the target is unchanged. The test can be described thus: Human pregnane X receptor (PXR) activation by small molecules, qHTS assay (AID 1346985). Also: nearly all actives have a fitted effect of over 40% in size. Also: potency is read from the fitted curve at half-maximal effect. The method in brief:
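DPX-2 cells (HepG2 co-transfected with a PXR response element and a CYP3A4-promoter luciferase construct) were seeded at 2,000 per well, rested 5 hr at 37C, then exposed to DMSO-dissolved compounds for 24 hr. Activation was read as luciferase luminescence.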

Chain of Cytochrome P450 2D6 (Homo sapiens) (P10635 whole entry, looked up): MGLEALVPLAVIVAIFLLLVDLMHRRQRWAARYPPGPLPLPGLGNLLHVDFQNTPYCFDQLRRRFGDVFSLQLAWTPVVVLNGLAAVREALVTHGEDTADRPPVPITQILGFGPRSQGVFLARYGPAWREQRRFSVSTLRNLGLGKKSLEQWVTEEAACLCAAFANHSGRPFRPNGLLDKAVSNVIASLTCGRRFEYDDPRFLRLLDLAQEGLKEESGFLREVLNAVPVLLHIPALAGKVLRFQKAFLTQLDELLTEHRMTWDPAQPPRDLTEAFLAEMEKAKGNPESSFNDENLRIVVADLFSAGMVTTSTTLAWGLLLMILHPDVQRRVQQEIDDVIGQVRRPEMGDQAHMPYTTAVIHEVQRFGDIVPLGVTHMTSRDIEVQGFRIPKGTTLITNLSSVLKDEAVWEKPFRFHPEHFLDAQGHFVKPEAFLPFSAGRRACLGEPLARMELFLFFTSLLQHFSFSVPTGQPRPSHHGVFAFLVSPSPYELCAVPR
Chain of Cytochrome P450 2C9 (Homo sapiens) (P11712 whole entry, looked up): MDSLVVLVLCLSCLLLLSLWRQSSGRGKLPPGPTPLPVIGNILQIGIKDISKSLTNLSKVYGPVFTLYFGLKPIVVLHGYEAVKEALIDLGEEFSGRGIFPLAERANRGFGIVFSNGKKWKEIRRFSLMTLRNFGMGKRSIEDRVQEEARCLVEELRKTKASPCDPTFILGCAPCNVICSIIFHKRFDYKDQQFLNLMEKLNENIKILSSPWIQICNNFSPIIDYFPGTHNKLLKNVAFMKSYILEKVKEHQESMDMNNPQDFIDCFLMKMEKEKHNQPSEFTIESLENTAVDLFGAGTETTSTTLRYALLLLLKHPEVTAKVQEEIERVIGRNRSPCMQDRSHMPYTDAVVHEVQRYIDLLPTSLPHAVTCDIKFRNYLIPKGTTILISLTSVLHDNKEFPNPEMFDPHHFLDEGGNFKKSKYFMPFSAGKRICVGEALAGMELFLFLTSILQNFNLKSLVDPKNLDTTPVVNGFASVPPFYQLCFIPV
Chain of Progesterone receptor (Homo sapiens) (P06401 whole entry, looked up): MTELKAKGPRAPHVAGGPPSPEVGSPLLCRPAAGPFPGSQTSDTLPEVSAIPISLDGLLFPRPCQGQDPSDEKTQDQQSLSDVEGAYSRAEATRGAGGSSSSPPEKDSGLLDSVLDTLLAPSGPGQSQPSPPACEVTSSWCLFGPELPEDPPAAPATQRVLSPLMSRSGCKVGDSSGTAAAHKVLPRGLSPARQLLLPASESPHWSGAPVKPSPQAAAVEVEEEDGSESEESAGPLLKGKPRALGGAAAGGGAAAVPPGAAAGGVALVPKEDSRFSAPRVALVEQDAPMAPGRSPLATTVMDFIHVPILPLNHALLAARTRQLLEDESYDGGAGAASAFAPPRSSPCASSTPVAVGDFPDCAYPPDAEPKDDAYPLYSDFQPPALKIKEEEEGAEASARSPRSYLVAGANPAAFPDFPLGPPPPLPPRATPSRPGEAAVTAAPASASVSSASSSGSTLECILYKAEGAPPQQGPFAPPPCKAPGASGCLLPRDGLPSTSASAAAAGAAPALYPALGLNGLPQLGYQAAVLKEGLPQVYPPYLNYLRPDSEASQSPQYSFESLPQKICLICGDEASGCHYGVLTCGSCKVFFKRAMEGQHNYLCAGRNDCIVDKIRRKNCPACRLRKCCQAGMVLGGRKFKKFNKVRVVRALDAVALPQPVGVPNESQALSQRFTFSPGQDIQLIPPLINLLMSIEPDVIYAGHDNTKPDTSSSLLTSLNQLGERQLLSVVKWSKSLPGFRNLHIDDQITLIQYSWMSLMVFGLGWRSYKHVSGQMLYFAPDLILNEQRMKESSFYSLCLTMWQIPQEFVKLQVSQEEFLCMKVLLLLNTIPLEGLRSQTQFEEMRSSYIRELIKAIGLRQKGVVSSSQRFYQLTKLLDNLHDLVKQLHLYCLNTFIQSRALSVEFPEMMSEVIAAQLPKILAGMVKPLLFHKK
Chain of Cytochrome P450 2C19 (Homo sapiens) (P33261 whole entry, looked up): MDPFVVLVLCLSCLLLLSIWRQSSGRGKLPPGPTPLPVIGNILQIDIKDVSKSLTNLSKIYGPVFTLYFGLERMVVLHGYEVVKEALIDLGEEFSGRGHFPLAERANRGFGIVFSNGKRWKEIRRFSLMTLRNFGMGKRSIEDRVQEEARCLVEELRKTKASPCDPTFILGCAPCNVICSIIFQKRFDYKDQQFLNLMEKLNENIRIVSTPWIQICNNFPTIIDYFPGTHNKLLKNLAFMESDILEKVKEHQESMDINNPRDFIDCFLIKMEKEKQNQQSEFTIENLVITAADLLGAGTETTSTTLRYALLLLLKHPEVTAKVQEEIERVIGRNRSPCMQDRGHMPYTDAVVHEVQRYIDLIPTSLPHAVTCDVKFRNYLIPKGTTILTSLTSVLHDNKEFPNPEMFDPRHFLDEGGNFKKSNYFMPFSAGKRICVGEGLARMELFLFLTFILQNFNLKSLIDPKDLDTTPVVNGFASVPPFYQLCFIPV

Consider `O=C(O)c1ccc(O)cc1`, for which the Potency result in test [1], in test [2], in [3], in test [4], in test [5] and in [6] was “inactive” each time. The Potency entry in test [8], in [9], in test [10], in test [11], in [12] and in test [13] was “inactive” throughout. Also, the Potency entry in test [14] and in test [15] was “inactive” each time. Also, the result in [7] was inactive.
Regarding `C=CC(=O)OCCCC`, the Potency result in test [1], in test [2], in test [3], in test [4], in test [5] and in test [6] was “inactive” throughout. The Potency result in [8], in [9], in test [16], in [10], in [17] and in test [11] was “inactive” each time. Further, the Potency result in [12], in test [13], in test [14] and in test [15] was “inactive” in each case. Also, the call in test [7] was inactive.
For the molecule `Brc1nc2ccccc2s1`, the Potency result in test [1], in test [2], in test [3], in test [4], in test [5] and in test [6] was “inactive” in each case. Also, the Potency result in [18], in test [8], in [9], in [16], in test [10] and in [11] was “inactive” throughout. Besides, the Potency entry in test [13] and in test [15] was “inactive” in each case. Also, in test [7], the call was inactive. The Potency in test [14] is 35.5 µM (active) and inactive.
For the molecule `COC(=O)c1ccc(C)cc1`, the Potency result in test [1], in test [2], in [3], in test [4], in [5] and in [6] was “inactive” throughout. For the same molecule, the Potency result in test [18], in [8], in test [9], in test [16], in test [10] and in [17] was “inactive” in each case. The Potency entry in [11], in [12], in test [13], in test [14] and in test [15] was “inactive” throughout. Besides, the outcome in [7] was inactive.
With `CC[C@]12CCCN3CCc4c(n(c5ccccc45)[C@@](O)(C(=O)OC)C1)[C@@H]32`, the Potency entry in test [1], in test [2], in test [3], in test [4], in test [5] and in [6] was “inactive” in each case. The Potency result in test [9], in test [16], in test [10], in test [17], in [11] and in test [15] was “inactive” each time. Moreover, the molecule was called inactive in [7]. Further, the Potency is 30.6 µM (active) and 9.44 µM (active) in test [12]; 12.6 µM (active) in [19]; 14.1 µM (active) in test [20]; 10 µM (active) and 8.71 µM (active) in test [13]; 71 µM (active) and inactive in test [14].
In the case of `CN(C)/N=N/c1nc[nH]c1C(N)=O`, the Potency entry in [1], in test [2], in test [3], in test [4], in [5] and in [6] was “inactive” throughout. In addition, the Potency result in test [18], in test [8], in test [9], in test [16], in test [10] and in test [11] was “inactive” throughout. Further, the Potency entry in test [12], in [19], in [20], in [13] and in test [14] was “inactive” throughout. In addition, the result in test [7] was inactive.
For the molecule `CN1CCOCC1`, the Potency result in [1], in test [2], in [3], in test [4], in test [5] and in [6] was “inactive” each time. In addition, the Potency entry in [18], in test [8], in test [9], in test [16], in test [10] and in test [17] was “inactive” in each case. Besides, in [11], the Potency result is “inactive”. The result in test [7] was inactive.
